Source: PubChem BioAssay (NCATS)
Inconclusive results are not listed. Where a call stands in place of a potency, no number is given. The source made the active and inactive calls. The call rests on the fitted dose curve; in most records, active means well fitted inhibition curve with a large enough effect; inconclusive means small, poorly fitted or top-dose-only effect; inactive means no such curve, though single readings can be large or run the other way.

tested on: Zika virus NS2B-NS3 protease (linked construct); test: Primary screen NINDS Rhodamine qHTS for Zika virus inhibitors (AID 1347160); conditions: purified NS2B-NS3 protease, Rhodamine110 substrate fluorescence; series mostly up to 57.1 µM; further: nearly all actives have a fitted effect of over 55% in size
In short: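 Single-chain NS2B-NS3 protease, 25 nM, pH 8.0; compounds preincubated 15 min. Activity: Rhodamine110 release from 1.5 microM substrate over 15 min, room temperature, data fitted to 4-parameter Hill.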
Potency means the concentration at half of the fitted maximal effect.

| SMILES | Potency | outcome |
| --- | --- | --- |
| CC1CCC2(C(=O)OC3OC(CO)C(O)C(O)C3O)CCC3(C(=O)O)C(=CCC4C5(C)CCC(OC6OC(C)C(O)C(O)C6O)C(C)(C)C5CCC43C)C2C1C (configuration not stated) | inactive | – |
| CC1=C2C(=O)C=C(CO)[C@@H]2[C@H]2OC(=O)[C@H](C)[C@@H]2[C@@H](O)C1 | inactive | – |
| CC(C)C(=O)c1cn(CC(=O)COc2ccc(Oc3ccccc3)cc2)c2ccc(C(=O)O)cc12 | 8.91 µM (active) | – |
| CC/C=C/CC1=C(CCCCCCCC(=O)O)CCC1=O | inactive | – |
| COc1ccc([C@@H]2N[C@H](C(=O)O)Cc3c2[nH]c2ccccc32)cc1CN1CCN(c2ccccc2F)CC1 | inactive | – |
| C=C[C@H]1[C@H](O[C@@H]2O[C@H](CO)[C@@H](O)[C@H](O)[C@H]2O)OC=C(C(=O)OC)[C@H]1C[C@@H]1N[C@H](C(=O)O)Cc2c1[nH]c1ccccc21 | inactive | – |
| CC1(C)O[C@@]2(C)CC[C@@H]1C[C@@H]2OC1OC(CO)C(O)C(O)C1O (some centres not stated) | 11.2 µM (active) | – |
| CC1=CC(=O)C2C(C)(C)CCCC2(C)C12CCC1(COC(=O)C1)O2 (configuration not stated) | inactive | – |
| C=CC1(C)C=C2C(=O)CC3C(C)(C)CCCC3(C(=O)O)C2(O)CC1 (configuration not stated) | inactive | – |
| C=C1CCC2C(C)(C)C(O)CCC2(C)C1CCC(C)CCOC(=O)CCC(=O)O (configuration not stated) | inactive | – |
| C=CCc1ccc(O[C@@H]2O[C@H](CO)[C@@H](O)[C@H](O)[C@H]2O)c(OC)c1 | inactive | – |
| COC(=O)C1=C[C@@H](O)[C@@H](O)[C@H](O[C@@H]2O[C@H](COC(=O)/C=C/c3ccccc3)[C@@H](O)[C@H](O)[C@H]2O)C1 | inactive | – |
| CC1CC(=O)C2=C(O1)OC1(C)CCC3C(C)(C)C=CC(=O)C3(C)C1C2 (configuration not stated) | 12.6 µM (active) | – |
| CC(=O)OC[C@]1(O)[C@H]2[C@H](OC(=O)CC(C)C)OC=C(CO[C@@H]3O[C@H](CO)[C@@H](O)[C@H](O)[C@H]3O)[C@H]2C[C@@H]1O | inactive | – |
| C/C=C(\C)C(=O)O[C@H]1[C@@H](O[C@]2(COC(=O)CC(C)C)O[C@H](COC(=O)C(C)C)[C@@H](OC(C)=O)[C@@H]2O)O[C@H](COC(C)=O)[C@@H](O)[C@@H]1O | inactive | – |
| CN(C)c1cccc(-c2c3c(=O)n(-c4ccccc4Cl)[nH]c3cc(=O)n2C)c1 | inactive | – |
| CCC(C)(O)C(O)C(=O)OCc1ccc(O[C@@H]2O[C@H](CO)[C@@H](O)[C@H](O)[C@H]2O)cc1 (some centres not stated) | inactive | – |
| O=C1NCc2nc3ccccc3c(=O)n2C1Cc1c[nH]c2ccccc12 (configuration not stated) | inactive | – |
| C/C(=C\CO)CC/C=C(\C)C(=O)O[C@H]1[C@H](OC2OC=C(C(=O)O)C3CCC(C)(O)C23)O[C@H](CO)[C@@H](O)[C@@H]1O (some centres not stated) | inactive | – |
| C[C@]12C=CC(=O)C=C1CC[C@@H]1[C@@H]2[C@@H](O)C[C@@]2(C)[C@H]1CC[C@]2(O)C(=O)COC(=O)CCC(=O)O | inactive | – |
| C#C[C@]1(O)CC[C@H]2[C@@H]3CCC4=C/C(=N/O)CC[C@@H]4[C@H]3CC[C@@]21CC | inactive | – |
| COC(=O)C1C(CC(C)=O)C=CC(O)C12Oc1cc(C)cc(O)c1C2=O (configuration not stated) | inactive | – |
| CC1CCC2(O1)C(C)(C)CC(O[C@@H]1O[C@H](CO[C@@H]3OC[C@](O)(CO)[C@H]3O)[C@@H](O)[C@H](O)[C@H]1O)CC2(C)O (some centres not stated) | inactive | – |
| C[C@@H]1O[C@@H](O[C@H]2[C@H](O[C@H]3[C@H](O[C@H]4CC[C@@]5(C)C(CC[C@]6(C)C5CC=C5[C@@H]7CC(C)(C(=O)O)C[C@@H](O)[C@]7(C)CC[C@]56C)[C@@]4(C)CO)O[C@H](C(=O)O)[C@@H](O)[C@@H]3O)O[C@H](CO)[C@H](O)[C@@H]2O)[C@H](O)[C@H](O)[C@H]1O (some centres not stated) | inactive | – |
| CC(=O)c1cnc2ccc(-c3cc(Cl)c(O)c(Cl)c3)nc2c1NC1CCC(CN(C)C)CC1 (configuration not stated) | – | inactive; activator [at 10.7 µM] |
| C=C1[C@@H]2[C@H]3OC(=O)C(=C)[C@@H]3CC[C@@](C)(O)[C@@H]2C[C@@H]1O[C@@H]1O[C@H](CO)[C@@H](O)[C@H](O)[C@H]1O | inactive | – |
| C/C=C(\C)C(=O)O[C@H]1[C@H](O)[C@]2(COC(C)=O)[C@H](O)C[C@]3(C)C(=CCC4[C@@]5(C)CC[C@H](O[C@@H]6O[C@H](C(=O)O)[C@@H](O[C@@H]7O[C@H](CO)[C@@H](O)[C@H](O)[C@H]7O)[C@H](O)[C@H]6O[C@@H]6O[C@H](CO)[C@@H](O)[C@H](O)[C@H]6O)[C@](C)(CO)C5CC[C@]43C)[C@@H]2CC1(C)C (some centres not stated) | inactive | – |
